According to PubChem BioAssay (NCATS):
Inconclusive results are not listed. Calls of active or inactive are those of the source. The call rests on the fitted dose curve; in most records, active means well fitted curve in the direction sought with a large enough effect; inconclusive means small, poorly fitted or top-dose-only effect, or another doubt; inactive means no such curve, though single readings can be large; an effect the other way counts as inactive or inconclusive.

Assays:
[1] = Quantitative High-Throughput drug screen in 47 multiple myeloma cell lines against the NCATS MIPE library collection: JIM3_ECACC cell viability assay (AID 1918963; further: nearly all actives have a fitted effect of over 35% in size; further: potency means the concentration at half of the fitted maximal effect)
In short: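 Steps: seed 500 cells per well; pin-transfer MIPE 4.0 library; incubate 48 h at 37C, 5% CO2, humidified; add CellTiter-Glo, 5 min room temperature; read luminescence.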

[2] = Quantitative High-Throughput drug screen in 47 multiple myeloma cell lines against the NCATS MIPE library collection: JIM1_ECACC cell viability assay (AID 1918964; further: potency means the concentration at half of the fitted maximal effect)
In short: (§1)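 CellTiter-Glo luminescence (ATP) after 48 h compound exposure, 37C/5% CO2; 500 cells/well; MIPE 4.0 approved/investigational drugs pinned in; DMSO = 100%, media only = 0% viability.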

[3] = Quantitative High-Throughput drug screen in 47 multiple myeloma cell lines against the NCATS MIPE library collection: H1112_PLB cell viability assay (AID 1918967; further: nearly all actives have a fitted effect of over 30% in size; further: potency means the concentration at half of the fitted maximal effect)
In short: as §1

[4] = Quantitative High-Throughput drug screen in 47 multiple myeloma cell lines against the NCATS MIPE library collection: Karpas25_ECACC cell viability assay (AID 1918968; further: nearly all actives have a fitted effect of over 35% in size; further: potency means the concentration at half of the fitted maximal effect)
In short: as §1

[5] = Quantitative High-Throughput drug screen in 47 multiple myeloma cell lines against the NCATS MIPE library collection: KMS27_JCRB cell viability assay (AID 1918970); further: nearly all actives have a fitted effect of over 30% in size; further: potency means the concentration at half of the fitted maximal effect
In short: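 ATP-based viability (CellTiter-Glo luminescence) is measured in cells treated 48 h with approved and investigational drugs at 37 °C. Controls are DMSO-only wells for full viability and media-only wells for none.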

[6] = Quantitative High-Throughput drug screen in 47 multiple myeloma cell lines against the NCATS MIPE library collection: KMS12PE_JCRB cell viability assay (AID 1918972); further: nearly all actives have a fitted effect of over 30% in size; further: potency means the concentration at half of the fitted maximal effect; on viability: series mostly up to about 46 µM
In short: as §1

[7] = Quantitative High-Throughput drug screen in 47 multiple myeloma cell lines against the NCATS MIPE library collection: MOLP8_DSMZ cell viability assay (AID 1918977); further: nearly all actives have a fitted effect of over 45% in size; further: potency means the concentration at half of the fitted maximal effect
In short: (§2)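 500 cells/well; MIPE 4.0 drugs pin-transferred; 48 h, 37C, 5% CO2. CellTiter-Glo, 5 min RT, luminescence. Controls: DMSO 100%, media 0%.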

[8] = Quantitative High-Throughput drug screen in 47 multiple myeloma cell lines against the NCATS MIPE library collection: NCIH929_DSMZ cell viability assay (AID 1918978); further: nearly all actives have a fitted effect of over 35% in size; further: potency means the concentration at half of the fitted maximal effect
In short: as §2

[9] = Quantitative High-Throughput drug screen in 47 multiple myeloma cell lines against the NCATS MIPE library collection: MM1R_ATCC cell viability assay (AID 1918981); further: nearly all actives have a fitted effect of over 35% in size; further: potency means the concentration at half of the fitted maximal effect
In short: as §2

[10] = Quantitative High-Throughput drug screen in 47 multiple myeloma cell lines against the NCATS MIPE library collection: LP1_DSMZ cell viability assay (AID 1918982); further: nearly all actives have a fitted effect of over 35% in size; further: potency means the concentration at half of the fitted maximal effect
In short: as §2

[11] = Quantitative High-Throughput drug screen in 47 multiple myeloma cell lines against the NCATS MIPE library collection: INA6_PLB cell viability assay (AID 1918965; further: nearly all actives have a fitted effect of over 55% in size; further: potency means the concentration at half of the fitted maximal effect)
In short: as §1

[12] = Quantitative High-Throughput drug screen in 47 multiple myeloma cell lines against the NCATS MIPE library collection: KMS12BM_JCRB cell viability assay (AID 1918971); further: nearly all actives have a fitted effect of over 35% in size; further: potency means the concentration at half of the fitted maximal effect
In short: (§3)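 Relative luminescence from CellTiter-Glo served as the viability signal, referenced to DMSO-treated (100%) and cell-free medium (0%) controls. Treatment lasted 48 hours at 37C with 500 cells per well.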

[13] = Quantitative High-Throughput drug screen in 47 multiple myeloma cell lines against the NCATS MIPE library collection: KMS20_JCRB cell viability assay (AID 1918973); further: nearly all actives have a fitted effect of over 45% in size; further: potency means the concentration at half of the fitted maximal effect
In short: as §1

[14] = Quantitative High-Throughput drug screen in 47 multiple myeloma cell lines against the NCATS MIPE library collection: OCIMY1_PLB cell viability assay (AID 1918979)
In short: as §2

[15] = Quantitative High-Throughput drug screen in 47 multiple myeloma cell lines against the NCATS MIPE library collection: JJN3_DSMZ cell viability assay (AID 1918966; further: nearly all actives have a fitted effect of over 50% in size; further: potency means the concentration at half of the fitted maximal effect)
In short: as §1

[16] = Quantitative High-Throughput drug screen in 47 multiple myeloma cell lines against the NCATS MIPE library collection: KMS26_JCRB cell viability assay (AID 1918975); further: nearly all actives have a fitted effect of over 45% in size; further: potency means the concentration at half of the fitted maximal effect
In short: as §3

[17] = Quantitative High-Throughput drug screen in 47 multiple myeloma cell lines against the NCATS MIPE library collection: MM1S_ATCC cell viability assay (AID 1918980); further: nearly all actives have a fitted effect of over 45% in size; further: potency means the concentration at half of the fitted maximal effect
In short: as §2

[18] = Quantitative High-Throughput drug screen in 47 multiple myeloma cell lines against the NCATS MIPE library collection: MMM1_PLB cell viability assay (AID 1918976)
In short: as §2

Structure (SMILES) | Potency [1] | Potency [2] | Potency [3] | Potency [4] | Potency [5] | Potency [6] | Potency [7] | Potency [8] | Potency [9] | Potency [10] | Potency [11] | Potency [12] | Potency [13] | Potency [14] | Potency [15] | Potency [16] | Potency [17] | Potency [18]
CCn1cc(C(=O)O)c(=O)c2ccc(C)nc21 | inactive | inactive | inactive | inactive | inactive | inactive | inactive | inactive | inactive | inactive | – | – | – | – | – | – | – | –
O=c1cc(-c2cccc3c2Sc2ccccc2S3)oc(N2CCOCC2)c1 | 16.6 µM (active) | 16.6 µM (active) | 20.9 µM (active) | 14.8 µM (active) | – | 16.6 µM (active) | – | 18.7 µM (active) | 23.5 µM (active) | – | 18.7 µM (active) | 23.5 µM (active) | 13.2 µM (active) | inactive | – | – | – | –
Nc1nc(F)nc2c1ncn2[C@@H]1O[C@H](COP(=O)(O)O)[C@@H](O)[C@H]1O | inactive | – | inactive | 13.2 µM (active) | inactive | – | – | – | 18.7 µM (active) | – | inactive | 16.6 µM (active) | – | – | inactive | inactive | – | –
CCn1c(C(=O)N(C2CC2)C2CC2)cc2c3c(ncn3C)c(Nc3cc(C)n(C)n3)nc21 | 18.7 µM (active) | – | 18.7 µM (active) | – | – | 11.8 µM (active) | – | – | inactive | inactive | 16.6 µM (active) | inactive | 16.6 µM (active) | inactive | 20.9 µM (active) | inactive | inactive | –
O=C1NC(=O)C(=Cc2ccc3nccnc3c2)S1 | 10.2 µM (active) | – | 6.45 µM (active) | 5.75 µM (active) | 2.29 µM (active) | 1.15 µM (active) | – | 3.63 µM (active) | 8.12 µM (active) | – | 7.24 µM (active) | 8.12 µM (active) | – | – | 8.12 µM (active) | 12.9 µM (active) | 6.45 µM (active) | –
Cc1ccn(-c2ccc(-c3ncco3)cc2)c(=O)c1-c1ccc2nc(N)ncc2c1 | 10.5 µM (active) | – | inactive | 9.35 µM (active) | inactive | 5.26 µM (active) | – | inactive | – | inactive | 0.662 µM (active) | 13.2 µM (active) | 8.33 µM (active) | inactive | – | – | – | –
CC(C)n1cnc2c(NCCCCCCNC(=O)OC(C)(C)C)nc(NCCO)nc21 | 18.7 µM (active) | inactive | 23.5 µM (active) | 23.5 µM (active) | – | – | – | – | 20.9 µM (active) | 18.7 µM (active) | 23.5 µM (active) | 18.7 µM (active) | 1.05 µM (active) | – | – | 23.5 µM (active) | 20.9 µM (active) | 18.7 µM (active)
CC[C@@H]1C=C(C)C[C@H](C)C[C@H](OC)[C@H]2O[C@@](O)(C(=O)C(=O)N3CCCC[C@@H]3C(=O)O[C@H](C(C)=C[C@@H]3CC[C@H](Cl)[C@H](OC)C3)[C@H](C)[C@@H](O)CC1=O)[C@H](C)C[C@H]2OC | 18.7 µM (active) | – | 18.7 µM (active) | – | 8.33 µM (active) | 7.43 µM (active) | – | – | – | – | 5.26 µM (active) | – | – | – | 20.9 µM (active) | – | – | 11.8 µM (active)
CC(C)(C)C(=O)Oc1ccc2c(c1)nc(NC(=O)c1cccc([N+](=O)[O-])c1)n2CCCO | inactive | inactive | inactive | inactive | – | – | – | inactive | – | – | – | – | – | inactive | – | – | 23.5 µM (active) | –
O=C(O)C(O)Cc1ccc(O)c(O)c1 (stereo unspecified) | inactive | inactive | inactive | – | – | inactive | 20.9 µM (active) | inactive | 20.9 µM (active) | – | – | – | – | – | 23.5 µM (active) | – | – | 5.26 µM (active)
CC1(C)S[C@H]2[C@H](NC(=O)[C@@H](N)c3ccc(O)cc3)C(=O)N2[C@@H]1C(=O)O | inactive | 7.43 µM (active) | inactive | 4.69 µM (active) | 0.935 µM (active) | 4.18 µM (active) | – | – | – | – | 20.9 µM (active) | – | – | inactive | – | – | 5.9 µM (active) | –
COC(=O)N[C@H](C(=O)N1CCC[C@@H]1c1ncc(-c2ccc(-c3ccc(-c4cnc([C@@H]5CCCN5C(=O)[C@@H](NC(=O)OC)C(C)C)[nH]4)cc3)cc2)[nH]1)C(C)C | 18.7 µM (active) | 20.9 µM (active) | – | 23.5 µM (active) | 23.5 µM (active) | 16.6 µM (active) | – | 26.4 µM (active) | 26.4 µM (active) | 18.7 µM (active) | – | 20.9 µM (active) | – | – | 23.5 µM (active) | – | – | –
CN(C)CCC=C1c2ccccc2COc2ccc(CC(=O)O)cc21 | inactive | inactive | – | – | inactive | inactive | – | – | inactive | inactive | – | inactive | inactive | – | – | – | – | –
Cc1ccc(C(C)(O)c2nc3ccccc3s2)c(C)c1 (stereo unspecified) | inactive | – | inactive | inactive | – | inactive | – | inactive | – | inactive | inactive | – | inactive | inactive | inactive | – | – | –
CS(=O)(=O)N(Cc1ccco1)CC(O)Cn1c2ccccc2c2ccccc21 (stereo unspecified) | 14.8 µM (active) | inactive | inactive | 6.62 µM (active) | inactive | inactive | – | – | – | – | 18.7 µM (active) | 20.9 µM (active) | – | inactive | – | – | – | –
